From PubChem BioAssay (NCATS) come the findings set out here.

Inconclusive results are not listed. Where a call stands in place of a potency, no number is given. Active and inactive are the calls of the source. Calls follow the shape of the dose curve; as a rule, active = well fitted curve in the direction sought with a large enough effect; inconclusive = small, poorly fitted or top-dose-only effect, or another doubt; inactive = no such curve, though single readings can be large; an effect the other way counts as inactive or inconclusive.

The nature of one assay: Cytometric Cell-Based qHTS for Inhibitors of the mTORC1 Signaling Pathway in MEF (Tsc2-/-, p53-/-) Cells (AID 2660).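 Also: Tsc2 and p53 null MEFs carrying empty vector with compound for 24 h; percent of cells above a phospho-rpS6 to PI ratio cutoff in each well.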 The note with it: mTORC1 pathway cytometry; series mostly up to 38.3 µM. The method, boiled down: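 Percent of cells positive for normalized phospho-S6 staining is reported, with the cutoff set from rapamycin (7.5 nM) versus DMSO wells. Tsc2-/-, p53-/- MEFs received compound for 24 hrs.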
For `CCCCCCCCc1ccc(-c2ccc(C(=O)O)cc2)cc1`, the call was inactive. On the same count and under the same terms, next, `O=C(CCCCCN1CCN(c2ccccc2-c2ccccc2)CC1)NC1CCCc2ccccc21` (stereo not given): “inactive”; `Cc1ccc(S(=O)(=O)/C=C/C#N)cc1`: “inactive”; `OC[C@H]1O[C@@H](n2cnc3c(NC4CCCC4)ncnc32)[C@H](O)[C@@H]1O`: “inactive”. On the same count and under the same terms, next, `O=P(O)(O)C(Cl)(Cl)P(=O)(O)O`: “inactive”; `NCC1OC(O[C@H]2[C@H](O)[C@@H](OC3C(O)C(N)CC(N)C3OC3OC(CO)C(O)C(O)C3N)O[C@@H]2CO)C(N)C(O)C1O` (stereo not given in full): “inactive”; `CC(C)CC(NP(=O)(O)O[C@@H]1O[C@@H](C)[C@H](O)[C@@H](O)[C@H]1O)C(=O)NC(Cc1c[nH]c2ccccc12)C(=O)O` (stereo not given in full): “inactive”. For `CSc1ccccc1N1CCN(CCCCCC(=O)NC2CCCc3ccccc32)CC1` (stereo not given), the compound was called inactive.

A short description of a further assay: High Content Imaging Cell-Based qHTS for Inhibitors of the mTORC1 Signaling Pathway in MEF (Tsc2-/-, p53-/-) Cells (AID 2666).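 Also: percent of cells scored positive for phospho-rpS6 Ser235/236 immunostaining by imaging.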 Also: potency is read from the fitted curve at half-maximal effect. To be noted: series mostly up to 38.3 µM. The method, boiled down:
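Tsc2-/-, p53-/- MEFs (empty-vector stable) grown in DMEM + 10% FBS were exposed to compounds for 24 hrs at 37 degree Celsius, fixed, and stained with Alexa-488 anti-phospho-rpS6 Ser235/236 plus Hoechst. Imaging gave the percentage of positive cells per well.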
With `CN(C)CCCO[C@@H]1[C@H]2OC(C)(C)O[C@H]2O[C@@H]1[C@H](O)CO`, the Potency entry is “inactive”. The same measure, in the same setting: next, `CCCC1(C)C(C#N)(C#N)C1(C#N)C#N`: “inactive”; `COc1ccccc1N1CCN(CCN(C(=O)c2ccc(I)cc2)c2ccccn2)CC1`: “inactive”.

Turning to `CCCCCCCCc1ccc(-c2ccc(C(=O)O)cc2)cc1`, the Potency result is “inactive”. In the case of `O=C(CCCCCN1CCN(c2ccccc2-c2ccccc2)CC1)NC1CCCc2ccccc21` (stereo not given), the Potency result was “inactive”. Take `NC[C@H]1O[C@@H](n2cnc3c(N)ncnc32)[C@H](O)[C@@H]1O`: the Potency result is “inactive”.

With `NS(=O)(=O)C#Cc1ccccc1`, the Potency result was “inactive”. Regarding `O=C1NC(=O)/C(=C/c2ccc3nccnc3c2)S1`, the Potency entry was “inactive”. Same read-out and setting: under `CCNC(=O)[C@H]1O[C@@H](n2cnc3c(N)nc(NCCc4ccc(CCC(=O)O)cc4)nc32)[C@H](O)[C@@H]1O` stands “inactive”.

Regarding `CC(C)NC[C@@H](O)c1ccc(O)c(O)c1`, the Potency entry is “inactive”. Regarding `Cc1ccc(S(=O)(=O)/C=C/C#N)cc1`, the Potency entry is “inactive”.

Consider `COc1ccc2c(c1)CCC1C2CC[C@@]2(C)C1CC[C@@H]2NCCCCCCN1C(=O)CCC1=O` (stereo not given in full), for which the Potency result was “inactive”. Same read-out and setting: under `CC(N)C(=O)OC(C)(C)Cc1ccc(Cl)cc1` (stereo not given) stands “inactive”; under `Cn1ncc(S(=O)(=O)Cc2ccccc2)c(Br)c1=O`, “inactive”. Regarding `OC[C@H]1O[C@@H](n2cnc3c(NC4CCCC4)ncnc32)[C@H](O)[C@@H]1O`, the Potency entry was “inactive”.

With `O=P(O)(O)C(Cl)(Cl)P(=O)(O)O`, the Potency entry is “inactive”. As to `Nc1ncnc2c1c(I)cn2[C@@H]1C[C@H](N)[C@@H](O)[C@H]1O`, the Potency result was “inactive”.

`Cc1cc(NC2CCCCC2)nc(-n2nc(C)cc2C)n1`: the Potency entry was “inactive”. The same measure, in the same setting: next, `N=c1ccn2c(n1)O[C@H]1[C@H](O)[C@@H](CO)O[C@H]12`: “inactive”. The same measure, in the same setting: next, `NCC1OC(O[C@H]2[C@H](O)[C@@H](OC3C(O)C(N)CC(N)C3OC3OC(CO)C(O)C(O)C3N)O[C@@H]2CO)C(N)C(O)C1O` (stereo not given in full): “inactive”; `Cc1cc2c(cc1Cl)N(C(=O)Nc1ccc(Oc3cccnc3C)nc1)CC2`: “inactive”; `CN1C2CC(OC(=O)[C@H](CO)c3ccccc3)CC1C1OC12` (stereo not given in full): “inactive”. Still for that read-out and setting: under `C=CC(C)=C[C@@]1(C)SC(=O)C(C)=C1O` stands “inactive”. In the case of `CCOC(=O)N1CCN(/[N+]([O-])=N/Oc2ccc([N+](=O)[O-])cc2[N+](=O)[O-])CC1`, the Potency was 13.1 µM (active).

Regarding `CC(C)CC(NP(=O)(O)O[C@@H]1O[C@@H](C)[C@H](O)[C@@H](O)[C@H]1O)C(=O)NC(Cc1c[nH]c2ccccc12)C(=O)O` (stereo not given in full), the Potency entry was “inactive”. Same read-out and setting: next, `O=[N+]([O-])c1ccc2c(c1)S(=O)(=O)C=C2`: “inactive”. As for `CSc1ccccc1N1CCN(CCCCCC(=O)NC2CCCc3ccccc32)CC1` (stereo not given), the Potency result is “inactive”. For the compound `C=C[C@H]1CN2CC[C@@H]1C[C@@H]2[C@@H](O)c1ccnc2ccc(OC)cc12`, the Potency entry is “inactive”. For the compound `O=C1/C(=C/c2ccsc2)CC/C1=C\c1cccs1`, the Potency entry was “inactive”. Same read-out and setting: next, `CNc1ncnc2c1ncn2[C@@H]1O[C@H](CO)[C@@H](O)[C@H]1O`: “inactive”.

`N#C/C(=C\c1ccc(-c2cc(Cl)ccc2Cl)o1)C(=O)Nc1cccc2ncccc12`: the Potency result was “inactive”.

`CCN(CC)c1ncnc2c1ncn2[C@@H]1O[C@H](COP(=O)(O)OP(=O)(O)C(Br)(Br)P(=O)(O)O)[C@@H](O)[C@H]1O`: the Potency result was “inactive”.

Another assay in a line: High Content Imaging Cell-Based qHTS for Inhibitors of the mTORC1 Signaling Pathway in MEF Cells (AID 2667). Also: potency is read from the fitted curve at half-maximal effect. The note with it: series mostly up to 38.3 µM. The method, boiled down: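 Tsc2-/-, p53-/- MEFs stably re-expressing WT Tsc2, grown in DMEM + 10% FBS, were treated with compounds for 24 hrs at 37 degree Celsius, fixed, and stained with Alexa-488 phospho-rpS6 Ser235/236 antibody plus Hoechst; results given as % positive cells.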
Take `CN(C)CCCO[C@@H]1[C@H]2OC(C)(C)O[C@H]2O[C@@H]1[C@H](O)CO`: the Potency entry was “inactive”.

For `NC[C@H]1O[C@@H](n2cnc3c(N)ncnc32)[C@H](O)[C@@H]1O`, the Potency result is “inactive”. Still for that read-out and setting: under `NS(=O)(=O)C#Cc1ccccc1` stands “inactive”; under `CCNC(=O)[C@H]1O[C@@H](n2cnc3c(N)nc(NCCc4ccc(CCC(=O)O)cc4)nc32)[C@H](O)[C@@H]1O`, “inactive”; under `CC(C)NC[C@@H](O)c1ccc(O)c(O)c1`, “inactive”. Same read-out and setting: next, `COc1ccc2c(c1)CCC1C2CC[C@@]2(C)C1CC[C@@H]2NCCCCCCN1C(=O)CCC1=O` (stereo not given in full): 3.69 µM (active). Still for that read-out and setting: next, `Cc1cc(NC2CCCCC2)nc(-n2nc(C)cc2C)n1`: “inactive”; `N=c1ccn2c(n1)O[C@H]1[C@H](O)[C@@H](CO)O[C@H]12`: “inactive”.

Consider `CN1C2CC(OC(=O)[C@H](CO)c3ccccc3)CC1C1OC12` (stereo not given in full), for which the Potency entry was “inactive”. Still for that read-out and setting: next, `C=CC(C)=C[C@@]1(C)SC(=O)C(C)=C1O`: “inactive”; `O=[N+]([O-])c1ccc2c(c1)S(=O)(=O)C=C2`: 1.85 µM (active); `C=C[C@H]1CN2CC[C@@H]1C[C@@H]2[C@@H](O)c1ccnc2ccc(OC)cc12`: “inactive”.

In the case of `O=C1/C(=C/c2ccsc2)CC/C1=C\c1cccs1`, the Potency entry was “inactive”. On the same count and under the same terms, under `N#C/C(=C\c1ccc(-c2cc(Cl)ccc2Cl)o1)C(=O)Nc1cccc2ncccc12` stands “inactive”; under `CCN(CC)c1ncnc2c1ncn2[C@@H]1O[C@H](COP(=O)(O)OP(=O)(O)C(Br)(Br)P(=O)(O)O)[C@@H](O)[C@H]1O`, “inactive”.
